Measurements from PubChem BioAssay AID1159580 (chemical genetic matrix, 2015).
Out of some 5,500 compounds screened, about 2,000 (36%) were called active. Not shown: some 18% with an inconclusive outcome. Cut-off read from the data, not from the text of the source: active = normalized growth mostly below about 0.91 (no sharp cut-off); inconclusive = no clear call, values can overlap the other calls; inactive = mostly above about 0.92. This is one part of the list.

Assay: chemical genetic growth profiling, strain panel (AID 1159580);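 note: tested at 20 µM; growth read once vehicle control cultures reached saturation at 30 °C; 1 = growth at the plate median or of vehicle wells; lower values mean less growth of the strain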
Settings: growth OD
[1] = S. cerevisiae deletion strains, locus YGR078C, strain PAC10, stronger effect = lower value
[2] = S. cerevisiae deletion strains, locus YNL322C, strain KRE1, stronger effect = lower value

Measured: normalized growth

CCC(C)N(C)C(=O)c1cc2ccccc2c(-c2ccccc2Cl)n1 (stereo unspecified)
inactive: S. cerevisiae deletion strains, locus YAL040C, strain CLN3, stronger effect = lower value 0.965 | S. cerevisiae deletion strains, locus YDR363W, strain ESC2, stronger effect = lower value 0.973 | S. cerevisiae deletion strains, locus YER002W, strain NOP16, stronger effect = lower value 1.03 | [1] 0.998 | S. cerevisiae deletion strains, locus YNL175C, strain NOP13, stronger effect = lower value 1 | S. cerevisiae deletion strains, locus YNL197C, strain WHI3, stronger effect = lower value 0.95 | S. cerevisiae deletion strains, locus YNL224C, strain SQS1, stronger effect = lower value 0.988 | [2] 0.987 | S. cerevisiae deletion strains, locus YOR083W, strain WHI5 (second series), stronger effect = lower value 0.955

S=c1[nH]c2ccccc2[nH]1
inactive: S. cerevisiae deletion strains, locus YAL013W, strain DEP1, stronger effect = lower value 0.988 | S. cerevisiae deletion strains, locus YBR229C, strain ROT2, stronger effect = lower value 1.01 | S. cerevisiae deletion strains, locus YDL101C, strain DUN1, stronger effect = lower value 1.02 | S. cerevisiae deletion strains, locus YDR150W, strain NUM1, stronger effect = lower value 0.993 | S. cerevisiae deletion strains, locus YEL061C, strain CIN8, stronger effect = lower value 0.982 | [1] 1.02 | S. cerevisiae deletion strains, locus YHR030C, strain SLT2, stronger effect = lower value 1 | S. cerevisiae deletion strains, locus YHR087W, strain rtc3, stronger effect = lower value 1.01 | S. cerevisiae deletion strains, locus YJR043C, strain POL32, stronger effect = lower value 0.988 | S. cerevisiae deletion strains, locus YJR075W, strain HOC1, stronger effect = lower value 1.01 | S. cerevisiae deletion strains, locus YLR039C, strain RIC1, stronger effect = lower value 0.99 | S. cerevisiae deletion strains, locus YLR058C, strain SHM2 (second series), stronger effect = lower value 0.991 | S. cerevisiae deletion strains, locus YLR085C, strain ARP6, stronger effect = lower value 0.976 | S. cerevisiae deletion strains, locus YLR262C, strain YPT6, stronger effect = lower value 0.986 | S. cerevisiae deletion strains, locus YML094W, strain GIM5, stronger effect = lower value 1.06 | S. cerevisiae deletion strains, locus YMR219W, strain ESC1, stronger effect = lower value 0.999 | S. cerevisiae deletion strains, locus YMR263W, strain SAP30, stronger effect = lower value 0.984 | S. cerevisiae deletion strains, locus YMR307W, strain GAS1, stronger effect = lower value 0.87 | S. cerevisiae deletion strains, locus YNL128W, strain TEP1, stronger effect = lower value 1.02 | S. cerevisiae deletion strains, locus YNL153C, strain GIM3, stronger effect = lower value 1.01 | S. cerevisiae deletion strains, locus YNL298W, strain CLA4 (second series), stronger effect = lower value 0.997 | [2] 1 | S. cerevisiae deletion strains, locus YNR030W, strain Alg12, stronger effect = lower value 1.01 | S. cerevisiae deletion strains, locus YPL055C, strain LGE1, stronger effect = lower value 0.961 | S. cerevisiae deletion strains, locus YPL241C, strain CIN2, stronger effect = lower value 1.03 | S. cerevisiae deletion strains, locus YPR135W, strain CTF4, stronger effect = lower value 1.01 | S. cerevisiae strains, strain wild type, stronger effect = lower value 0.995
